What all share (conditions): mRNA level, 48 h; actives raise or lower the signal
Read-out in experiment [1]: Cytochrome P450 (CYP24A1), CYP24A1 (gene 1591)
In words: LTEA_HepaRG_CYP24A1: Life Technologies and Expression Analysis (LTEA) Assay for Cytochrome P450 (CYP24A1) using HepaRG (AID 2283478). In a few lines: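 qRT-PCR read-out: CYP24A1 transcript levels normalized to three housekeeping genes, bidirectional curve fits against 0.5% DMSO baseline. Human HepaRG cells treated 48 h with chemicals at eight concentrations from 100 uM in half-log steps.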

Read-out in experiment [2]: Cytochrome P450 (CYP1A2), CYP1A2 (gene 1544)
In words: LTEA_HepaRG_CYP1A2: Life Technologies and Expression Analysis (LTEA) Assay for Cytochrome P450 (CYP1A2) using HepaRG (AID 2283479). In outline:
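HepaRG, 48 h exposure, top 100 uM, half-log 8-pt, 0.5% DMSO vehicle, duplicates. Readout: TaqMan qRT-PCR of CYP1A2 mRNA, housekeeping-normalized (ACTB/GAPDH/POLR2A). Gain/loss fit relative to DMSO baseline.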

Read-out in experiment [3]: cysteine-aspartic acid protease (CASP8), CASP8 (gene 841)
In words: LTEA_HepaRG_CASP8: Life Technologies and Expression Analysis (LTEA) Assay for cysteine-aspartic acid protease (CASP8) using HepaRG (AID 2283480). In outline:
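HepaRG, 48 h exposure, duplicate wells; 8 conc, half-log from 100 uM, 0.5% DMSO. Serum-free induction medium. CASP8 mRNA by TaqMan qRT-PCR, norm. ACTB/GAPDH/POLR2A; gain/loss fitted vs DMSO.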

Read-out in experiment [4]: Cytochrome P450 (CYP2B6), CYP2B6 (gene 1555)
Put plainly: LTEA_HepaRG_CYP2B6: Life Technologies and Expression Analysis (LTEA) Assay for Cytochrome P450 (CYP2B6) using HepaRG (AID 2283481). In outline:
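Read-out is CYP2B6 mRNA by TaqMan qRT-PCR, normalized to three housekeeping genes and fitted bidirectionally against 0.5% DMSO baseline. Human HepaRG cells received test chemicals for 48 h, top concentration 100 uM, half-log dilutions.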

Read-out in experiment [5]: Cytochrome P450 2C19 (Homo sapiens) (UniProt P33261)
In words: LTEA_HepaRG_CYP2C19: Life Technologies and Expression Analysis (LTEA) Assay for CYP2C19 using HepaRG (AID 2283482). In outline: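 HepaRG, 48 h chemical exposure, 8-pt half-log series from 100 uM in 0.5% DMSO, duplicates. Readout: CYP2C19 mRNA by TaqMan qRT-PCR, housekeeping-normalized. Bidirectional fit vs DMSO baseline; phenobarbital 1mM as induction control.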

Read-out in the next experiment: CYP2C8 (gene 1558)
In words: LTEA_HepaRG_CYP2C8: Life Technologies and Expression Analysis (LTEA) Assay for CYP2C8 using HepaRG (AID 2283483). In a few lines: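 CYP2C8 mRNA induction or loss, by qRT-PCR normalized to ACTB/GAPDH/POLR2A, is read in HepaRG cells after 48 h treatment. Concentrations run from 100 uM down in half-log dilutions, with 0.5% DMSO as vehicle and baseline.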

Read-out in the next experiment: CYP2C9 (gene 1559)
In words: LTEA_HepaRG_CYP2C9: Life Technologies and Expression Analysis (LTEA) Assay for CYP2C9 using HepaRG (AID 2283484). In outline:
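Cells plated 48 h, switched to serum-free induction medium, then treated in duplicate for 48 h at eight concentrations (max 100 uM, 0.5% DMSO). RNA then analysed by qRT-PCR for CYP2C9; curves fitted in both directions relative to DMSO.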

Read-out in a further experiment: CYP2E1 (gene 1571)
In words: LTEA_HepaRG_CYP2E1: Life Technologies and Expression Analysis (LTEA) Assay for CYP2E1 using HepaRG (AID 2283485). In a few lines: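 Human liver line HepaRG, plated 48 h, then serum-free induction medium + chemical x 48 h; 8-pt CRC from 100 uM, half-log, 0.5% DMSO, n=2. Readout: CYP2E1 mRNA qRT-PCR vs ACTB/GAPDH/POLR2A; bidirectional fit vs DMSO.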

Read-out in the next experiment: CYP4A11 (gene 1579)
Put plainly: LTEA_HepaRG_CYP4A11: Life Technologies and Expression Analysis (LTEA) Assay for CYP4A11 using HepaRG (AID 2283486). In a few lines:
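CYP4A11 transcript levels were quantified by TaqMan qRT-PCR after HepaRG human liver cells were treated for 48 hours with test chemicals (top 100 uM, half-log dilutions, 0.5% DMSO). Gain or loss of signal was fitted relative to DMSO.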

Read-out in experiment [6]: Cytochrome P450 3A4 (Homo sapiens) (UniProt P08684)
Put plainly: LTEA_HepaRG_CYP3A4: Life Technologies and Expression Analysis (LTEA) Assay for CYP3A4 using HepaRG (AID 2283487). In a few lines: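 HepaRG, 48 h exposure, 8-pt CRC from 100 uM (half-log), 0.5% DMSO, duplicates; serum-free induction medium. Readout: CYP3A4 mRNA, qRT-PCR, ACTB/GAPDH/POLR2A normalization. Bidirectional fit vs DMSO.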

Read-out in experiment [7]: DNA damage-inducible transcript 3 (DDIT3), DDIT3 (gene 1649)
In words: LTEA_HepaRG_DDIT3: Life Technologies and Expression Analysis (LTEA) Assay for DNA damage-inducible transcript 3 (DDIT3) using HepaRG (AID 2283488). In a few lines:
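HepaRG plated 48 h, switched to serum-free induction medium, dosed 48 h (100 uM top, half-log, 8 pts, 0.5% DMSO, n=2); RNA isolated; DDIT3 by qRT-PCR; bidirectional curve fit vs DMSO.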

Read-out in experiment [8]: Pro-epidermal growth factor (Homo sapiens) (UniProt P01133)
Put plainly: LTEA_HepaRG_EGF: Life Technologies and Expression Analysis (LTEA) Assay for Epidermal growth factor (EGF) using HepaRG (AID 2283489). In a few lines: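 qRT-PCR readout of EGF transcript after 48 h chemical exposure of HepaRG cells; eight concentrations from 100 uM down in half-log steps, duplicate wells, 0.5% DMSO vehicle. Bidirectional curve fitting against DMSO baseline.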

Read-out in experiment [9]: Early growth response protein 1 (EGR1) transcription factor, EGR1 (gene 1958)
In words: LTEA_HepaRG_EGR1: Life Technologies and Expression Analysis (LTEA) Assay for Early growth response protein 1 (EGR1) transcription factor using HepaRG (AID 2283490). In a few lines:
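Read-out is EGR1 mRNA level by qRT-PCR, normalized to three housekeeping genes and analysed for gain or loss of signal against 0.5% DMSO. Source cells: human HepaRG, treated 48 h at up to 100 uM in half-log dilutions.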

Read-out in experiment [10]: Ezrin (EZR), EZR (gene 7430)
In words: LTEA_HepaRG_EZR: Life Technologies and Expression Analysis (LTEA) Assay for Ezrin (EZR) using HepaRG (AID 2283491). In a few lines: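 Read-out is EZR transcript level by qRT-PCR, normalized to three housekeeping genes and fitted bidirectionally against the DMSO control. Human HepaRG cells received test chemicals for 48 h at eight half-log concentrations up to 100 uM in 0.5% DMSO.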

Read-out in experiment [11]: Cytochrome P450 3A7 (Homo sapiens) (UniProt P24462)
In words: LTEA_HepaRG_CYP3A7: Life Technologies and Expression Analysis (LTEA) Assay for CYP3A7 using HepaRG (AID 2283492). In a few lines:
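CYP3A7 transcript levels were read by TaqMan qRT-PCR on Fluidigm arrays after 48 h chemical exposure of human HepaRG cells, with housekeeping-gene normalisation. Eight half-log concentrations up to 100 uM in 0.5% DMSO were tested in duplicate.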

Read-out in the next experiment: CYP3A5 (gene 1577)
Put plainly: LTEA_HepaRG_CYP3A5: Life Technologies and Expression Analysis (LTEA) Assay for CYP3A5 using HepaRG (AID 2283493). In a few lines:
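HepaRG plated 48 h, switched to serum-free induction medium, chemicals added 48 h (max 100 uM, half-log, 0.5% DMSO). RNA isolated; CYP3A5 by TaqMan qRT-PCR. Gain/loss vs DMSO.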

Read-out in experiment [12]: Fatty Acid-Binding Protein 1 (FABP1), FABP1 (gene 2168)
Put plainly: LTEA_HepaRG_FABP1: Life Technologies and Expression Analysis (LTEA) Assay for Fatty Acid-Binding Protein 1 (FABP1) using HepaRG (AID 2283494). In a few lines: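 HepaRG, 48 h post-plating switched to serum-free induction medium, then dosed 48 h (duplicate, 8 pts, ≤100 uM, 0.5% DMSO). RNA → Fluidigm TaqMan qRT-PCR, FABP1 normed to ACTB/GAPDH/POLR2A. Bidirectional curve fit vs DMSO.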

Read-out in experiment [13]: Cytochrome P450 4A22 (Homo sapiens) (UniProt Q5TCH4)
Put plainly: LTEA_HepaRG_CYP4A22: Life Technologies and Expression Analysis (LTEA) Assay for Cytochrome P450 4A22 (CYP4A22) using HepaRG (AID 2283495). In a few lines:
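HepaRG, 48 h post-plating -> serum-free induction medium; dosed 48 h, duplicate, 8 conc. (100 uM top, half-log), 0.5% DMSO. Readout: CYP4A22 mRNA by qRT-PCR, ACTB/GAPDH/POLR2A normalization; gain/loss fit relative to DMSO.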

Read-out in experiment [14]: Cytochrome P450 7A1 (Homo sapiens) (UniProt P22680)
In words: LTEA_HepaRG_CYP7A1: Life Technologies and Expression Analysis (LTEA) Assay for Cytochrome P450 7A1 (CYP7A1) using HepaRG (AID 2283496). In a few lines: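 HepaRG cells plated 48 h, then switched to serum-free induction medium and exposed in duplicate for 48 h to 8-point half-log series from 100 uM in 0.5% DMSO. CYP7A1 mRNA by qRT-PCR (TaqMan), normalized to ACTB/GAPDH/POLR2A; bidirectional fit versus DMSO.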

Read-out in experiment [15]: Glutathione S-Transferase (GSTA2), GSTA2 (gene 2939)
In words: LTEA_HepaRG_GSTA2: Life Technologies and Expression Analysis (LTEA) Assay for Glutathione S-Transferase (GSTA2) using HepaRG (AID 2283497). In a few lines: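 HepaRG, 48 h dosing, 8-pt half-log CRC from 100 uM, 0.5% DMSO vehicle, n=2; RNA → Fluidigm TaqMan qRT-PCR; GSTA2 vs ACTB/GAPDH/POLR2A; gain/loss fit vs DMSO.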

Activity calls are given as the source filed them. How the source made its calls: active means hit-call score of the fitted dose curve at least 0.9, where 1 is the maximum; inactive means score below 0.9.

Sequence of Cytochrome P450 2C19 (Homo sapiens) (P33261 whole entry, looked up): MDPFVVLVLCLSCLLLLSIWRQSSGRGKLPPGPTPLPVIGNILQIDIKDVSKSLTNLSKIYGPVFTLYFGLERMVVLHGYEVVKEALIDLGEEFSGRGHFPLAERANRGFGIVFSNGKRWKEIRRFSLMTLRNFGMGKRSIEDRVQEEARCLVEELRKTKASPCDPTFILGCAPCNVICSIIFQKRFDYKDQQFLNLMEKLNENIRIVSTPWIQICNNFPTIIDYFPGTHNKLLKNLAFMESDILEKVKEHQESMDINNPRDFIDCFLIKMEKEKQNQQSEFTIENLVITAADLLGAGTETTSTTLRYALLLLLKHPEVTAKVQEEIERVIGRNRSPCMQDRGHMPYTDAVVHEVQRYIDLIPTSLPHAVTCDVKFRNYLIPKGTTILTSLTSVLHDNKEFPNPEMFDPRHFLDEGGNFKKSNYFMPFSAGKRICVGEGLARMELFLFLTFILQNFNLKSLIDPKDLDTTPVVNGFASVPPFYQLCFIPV
Sequence of Cytochrome P450 3A4 (Homo sapiens) (P08684 whole entry, looked up): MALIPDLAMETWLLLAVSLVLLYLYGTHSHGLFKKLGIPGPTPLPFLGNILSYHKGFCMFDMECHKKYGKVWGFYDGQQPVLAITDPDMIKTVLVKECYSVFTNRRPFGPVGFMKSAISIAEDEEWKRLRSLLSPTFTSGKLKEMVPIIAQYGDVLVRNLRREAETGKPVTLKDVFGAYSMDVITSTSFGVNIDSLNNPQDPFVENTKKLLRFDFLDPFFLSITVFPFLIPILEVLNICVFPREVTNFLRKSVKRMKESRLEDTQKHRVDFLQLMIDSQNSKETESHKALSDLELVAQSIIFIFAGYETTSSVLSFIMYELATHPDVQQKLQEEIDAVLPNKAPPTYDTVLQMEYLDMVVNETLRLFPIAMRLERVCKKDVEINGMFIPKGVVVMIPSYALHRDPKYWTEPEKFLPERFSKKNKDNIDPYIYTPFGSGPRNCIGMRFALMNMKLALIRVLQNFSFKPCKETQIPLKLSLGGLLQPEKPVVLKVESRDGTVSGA
Sequence of Cytochrome P450 3A7 (Homo sapiens) (P24462 whole entry, looked up): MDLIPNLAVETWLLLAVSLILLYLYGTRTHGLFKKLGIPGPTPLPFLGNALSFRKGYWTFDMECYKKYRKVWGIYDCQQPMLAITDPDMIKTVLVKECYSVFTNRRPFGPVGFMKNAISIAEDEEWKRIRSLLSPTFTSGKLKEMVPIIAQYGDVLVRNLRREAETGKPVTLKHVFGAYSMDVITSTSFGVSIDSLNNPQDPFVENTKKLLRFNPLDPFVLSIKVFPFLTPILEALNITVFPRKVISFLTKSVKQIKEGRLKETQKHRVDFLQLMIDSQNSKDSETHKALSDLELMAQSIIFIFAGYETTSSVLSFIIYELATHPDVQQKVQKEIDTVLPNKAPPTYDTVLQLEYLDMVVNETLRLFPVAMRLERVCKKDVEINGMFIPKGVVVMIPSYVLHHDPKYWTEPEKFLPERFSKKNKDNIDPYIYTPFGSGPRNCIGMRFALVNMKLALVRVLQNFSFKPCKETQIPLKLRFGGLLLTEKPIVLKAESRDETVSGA

`CC1(C)C(=O)NC(=O)N1CO`: the compound was called inactive (in experiment [1]; in experiment [2]; in experiment [3]; in [4]; in experiment [5]; in the experiment with CYP2C8 (gene 1558)). Moreover, the result (with CYP2C9 (gene 1559); with CYP2E1 (gene 1571); with CYP4A11 (gene 1579); in [6]; in experiment [7]; in [8]) was inactive. Also, the result (in [9]; in [10]; in experiment [11]; in the experiment with CYP3A5 (gene 1577); in [12]; in experiment [13]) was inactive. In addition, the result in experiment [14] and in experiment [15] was inactive.
On to `O=C1O[C@H]([C@H](O)CO)C(O)=C1O`, for which the compound was classed as inactive (in experiment [1]; in experiment [2]; in experiment [3]; in experiment [4]; in [5]; in the experiment with CYP2C8 (gene 1558)). The call (with CYP2C9 (gene 1559); in the experiment with CYP2E1 (gene 1571); with CYP4A11 (gene 1579); in experiment [6]; in experiment [7]; in experiment [9]) was inactive. For the same compound, the outcome (in experiment [10]; in experiment [11]; with CYP3A5 (gene 1577); in [12]; in experiment [13]; in experiment [14]) was inactive. In addition, the compound was classed as inactive in [15].
For orientation: AC50 means the concentration at which the activity in the assay is half-maximal. On to `Nc1nc(Cl)nc2c1ncn2[C@H]1C[C@H](O)[C@@H](CO)O1`, for which the compound was called inactive in experiment [1], in experiment [3], in experiment [7], in experiment [8] and in experiment [10]. The concentration at half-maximal activity (AC50) in [2] is 715 nM (active); in experiment [4] it was 1220 nM (active); in experiment [5] it was 2050 nM (active); in the experiment with CYP2C8 (gene 1558), 1000 nM (active); in the experiment with CYP2C9 (gene 1559) it was 1070 nM (active); in the experiment with CYP2E1 (gene 1571), 879 nM (active). Further, the AC50 is 1410 nM (active) in the experiment with CYP4A11 (gene 1579); 272 nM (active) in experiment [9]; 481 nM (active) with CYP3A5 (gene 1577); 1330 nM (active) in [12]; 5920 nM (active) in experiment [13]; 1200 nM (active) in experiment [14]. In addition, the AC50 in experiment [15] was 1760 nM (active).

(Values after PubChem BioAssay (EPA / NIEHS).)
